Data reported in PubChem BioAssay (EPA / NIEHS).
Results filed as inconclusive are left out. Calls of active or inactive are those of the source. How the source made its calls: active means hit-call score of the fitted dose curve at least 0.9, where 1 is the maximum; inconclusive means response in the unintended direction; inactive means score below 0.9.

Key:
[1] = biological target: Cellular tumor antigen p53 (Homo sapiens) (UniProt P04637); assay: TOX21_p53_BLA_p2_ratio: Tox21 HCT-116 p53 Agonism Beta-lactamase Assay, Ratio, Phase 2 (AID 2283592)
Sequence of Cellular tumor antigen p53 (Homo sapiens) (P04637 whole entry, looked up): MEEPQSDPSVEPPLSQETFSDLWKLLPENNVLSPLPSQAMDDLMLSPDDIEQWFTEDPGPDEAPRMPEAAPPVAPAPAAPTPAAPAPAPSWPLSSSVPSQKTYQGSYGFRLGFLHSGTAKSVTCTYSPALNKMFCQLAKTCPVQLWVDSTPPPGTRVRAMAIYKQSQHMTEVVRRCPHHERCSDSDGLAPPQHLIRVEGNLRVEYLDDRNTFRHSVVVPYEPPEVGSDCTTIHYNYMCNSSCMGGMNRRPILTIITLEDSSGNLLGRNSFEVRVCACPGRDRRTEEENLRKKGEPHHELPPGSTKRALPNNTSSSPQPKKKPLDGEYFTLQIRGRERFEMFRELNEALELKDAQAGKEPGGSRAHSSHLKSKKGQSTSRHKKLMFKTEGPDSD
Outline: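 An inducible beta-lactamase reporter in HCT116 cells signals p53 pathway activation. After 16 h chemical exposure at 37C, cells load CCF4-AM substrate for 2 h at room temperature; activity is the cleaved/uncleaved emission ratio relative to DMSO.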

[2] = TOX21_p53_BLA_p3_viability: Viability Assessment in the Tox21 HCT-116 p53 Agonism Beta-lactamase Assay, Phase 3 (AID 2283593);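 further: cells exposed to compound for 16 h before reading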
Outline: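 Cellular ATP was quantified by CellTiter-Glo luminescence, read after 30 min at room temperature. Beforehand, HCT116 cells (4000/well) received compound 5 h post-seeding, 217-fold diluted from DMSO, then incubated 16 h at 37C.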

[3] = TOX21_p53_BLA_p4_viability: Viability Assessment in the Tox21 HCT-116 p53 Agonism Beta-lactamase Assay, Phase 4 (AID 2283597);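 further: hits lower the luminescence signal meaning cytotoxicity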
Outline: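 Compound exposure of HCT116 cells lasts 16 h at 37C, 5% CO2, with DMSO stocks diluted 217-fold. Cellular ATP is then quantified by CellTiter-Glo luminescence after 30 min at room temperature.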

[4] = biological target: Cellular tumor antigen p53 (Homo sapiens) (UniProt P04637); assay: TOX21_p53_BLA_p5_ratio: Tox21 HCT-116 p53 Agonism Beta-lactamase Assay, Ratio, Phase 5 (AID 2283599)
Outline: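 Beta-lactamase reporter ratio (blue 460 nm over green 530 nm, 405 nm excitation) after 2 h CCF4-AM loading, in HCT-116 cells exposed 16 h at 37 C to compounds pinned at 217-fold dilution. Increases relative to DMSO baseline scored.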

[5] = TOX21_p53_BLA_p5_viability: Viability Assessment in the Tox21 HCT-116 p53 Agonism Beta-lactamase Assay, Phase 5 (AID 2283600)
Outline: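 Counter-readout for cytotoxicity: ATP-dependent luminescence from CellTiter-Glo, read in the beta-lactamase wells after 30 min at RT, following a 16 h compound exposure at 37C.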

[6] = biological target: Cellular tumor antigen p53 (Homo sapiens) (UniProt P04637); assay: TOX21_p53_BLA_p4_ratio: Tox21 HCT-116 p53 Agonism Beta-lactamase Assay, Ratio, Phase 4 (AID 2283601)
Outline: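 Signal is the blue/green (460nm/530nm) ratio of cleaved versus uncleaved CCF4-AM substrate, read after 2 h substrate loading. Cells were HCT116 carrying the p53-responsive beta-lactamase reporter, dosed 16 h at 37C, 5% CO2; CellTiter-Glo measured in parallel.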

[7] = biological target: Cellular tumor antigen p53 (Homo sapiens) (UniProt P04637); assay: TOX21_p53_BLA_p3_ratio: Tox21 HCT-116 p53 Agonism Beta-lactamase Assay, Ratio, Phase 3 (AID 2283596)
Outline: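 HCT116 p53-bla cells (4000/well) given compound in DMSO (217-fold dilution) after 5 h, incubated 16 h at 37C. CCF4-AM substrate 2 h at room temperature; 460/530 nm emission ratio, gain fitted against DMSO.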

Measured: outcome

CCOC(=O)c1ccccc1C
not listed: [7]
inactive: all other assays above

CC(C)(C)C1CCC(=O)CC1
not listed: [3]
inactive: all other assays above

CC12CCC(CC1)C(C)(C)O2
not listed: [3] | [5]
inactive: all other assays above

COCC(=O)O
not listed: [4] | [7]
inactive: all other assays above

CC(C)CC(=O)OCc1ccccc1
not listed: [7]
inactive: all other assays above

CCCC/C=C/C=C\C=O
not listed: [2] | [6]
inactive: all other assays above

c1ccc2c(c1)[nH]c1ccccc12
not listed: [3]
inactive: all other assays above

CCOC(=O)/C=C\C(=O)OCC
not listed: [3]
inactive: all other assays above

COc1ccc(C(=O)c2ccccc2)c(O)c1
not listed: [3]
inactive: all other assays above

CC(=O)OC/C=C(/C)CCC=C(C)C
not listed: [2]
inactive: all other assays above

OCCCc1ccccc1
not listed: [3] | [5]
inactive: all other assays above

O=C(O)CCCC(=O)O
not listed: [3]
inactive: all other assays above

CCC(C)(O)CCCC(C)C (stereo not drawn)
not listed: [3]
inactive: all other assays above

CC1OC(=O)C(C)OC1=O (stereo not drawn)
inactive: [1] | [2] | [7] | [5]

CCCCCCOC(=O)CCCCC(=O)OCCCCCC
inactive: [1] | [2] | [3]

CCCCC1CCC(=O)O1 (stereo not drawn)
not listed: [2]
inactive: all other assays above

C=CC(=O)OCC(C)OCC(C)OCC(C)OC(=O)C=C (stereo not drawn)
not listed: [3] | [5]
inactive: all other assays above

C/C=C/C=C/CCCCCCCO
not listed: [6] | [7]
inactive: all other assays above

CC/C=C\CCOC(=O)c1ccccc1O
not listed: [3]
inactive: all other assays above

C=C(C)C1CC=C(C)C(OC(C)=O)C1 (stereo not drawn)
inactive: [1] | [7]

CCOC(=O)C1=NOC(c2ccccc2)(c2ccccc2)C1
not listed: [2]
inactive: all other assays above

CCCC(CC)c1ccccc1 (stereo not drawn)
inactive: [1] | [2] | [3]

O=C(O)CC(C(=O)O)S(=O)(=O)O (stereo not drawn)
inactive: [1] | [2] | [5] | [6]

CC(C)COC(=O)CC(C(=O)OCC(C)C)S(=O)(=O)O (stereo not drawn)
not listed: [5] | [7]
inactive: all other assays above

CC(=O)CCC=C(C)C
not listed: [3]
inactive: all other assays above

CCCCOCCOC(=O)COc1ccc(Cl)cc1Cl
not listed: [2] | [6]
inactive: all other assays above

CC(=O)OC(C)c1ccccc1 (stereo not drawn)
not listed: [2] | [3]
inactive: all other assays above

C=C(C)[C@@H]1CC=C(C)CC1
not listed: [1] | [5]
inactive: all other assays above

O=C1CCCCCCCCCCC1
inactive: [1] | [7] | [5] | [6]

Oc1ccccc1Cc1ccccc1O
inactive: [1] | [7] | [3] | [6]

O=c1c(O)c(-c2ccc(O)cc2O)oc2cc(O)cc(O)c12
inactive: [2]

CO[Si](CCCS)(OC)OC
not listed: [2] | [3]
inactive: all other assays above
